Compound activity as filed in PubChem.
DT40 TDP1 no CPT: qHTS for Inhibitors of human tyrosyl-DNA phosphodiesterase 1 (TDP1): qHTS in cells in absence of CPT | DT40 Tdp1-/- hTDP1 cells, no CPT, ATP luminescence, 48 h | Potency, µM (series often up to 46.2 µM), without a hit: at the top dose activity change, negative = growth inhibition, usual class: inhibitors | 420,000 compounds, 15% hits | AID 686978, 2013; also: potency is read from the fitted curve at half-maximal effect; nearly all actives have a fitted effect of over 55% in size
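Growth kinetics read by CellTiter-Glo luminescence after ≥48 hr at 37 °C. Cells: DT40 Tdp1-/- stably carrying human TDP1, 400 per well, compound exposure in the absence of CPT (DMSO vehicle).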
HT1080 IDH1KD tx: qHTS for induction of synthetic lethality in tumor cells producing 2HG: qHTS for the HT-1080-IDH1KD cell line; HT-1080 IDH1 knockdown viability, ATP luminescence, 48 h; Potency, µM (top dose mostly 46.1 µM), for inactives: top-dose activity, negative = toxicity, usual class: cytotoxic; 360,000 compounds, 2% hits; AID 686971, 2013;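 also: potency is read from the fitted curve at half-maximal effect; 0% = DMSO wells and -100% = cell-free medium wells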
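Knockdown cells (IDH1KD HT-1080) received compounds 2 h after plating at 750 cells/well and were kept 48 h at 37 °C in 5% FBS RPMI. A CellTiter-Glo luminescence read gave % activity for curve fitting.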
TDP1 cell CPT: qHTS for Inhibitors of human tyrosyl-DNA phosphodiesterase 1 (TDP1): qHTS in cells in presence of CPT | AID 686979, 2013 | chicken DT40 Tdp1-/-;hTDP1 cells + 20 nM CPT, ATP luminescence, 48 h | Potency, µM (doses to about 46.2 µM), for the others: at the top dose activity change, negative = growth inhibition, actives largely listed as inhibitors | 420,000 compounds, 12% hits; also: potency is read from the fitted curve at half-maximal effect; nearly all actives have a fitted effect of over 55% in size
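Cell growth measured by CellTiter-Glo luminescence after a minimum 48 h, 37 C compound exposure with 20 nM CPT in Tdp1-knockout DT40 cells stably expressing hTDP1, seeded 400/well; qHTS titration format.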
HT1080-NT tox: qHTS for induction of synthetic lethality in tumor cells producing 2HG: qHTS for the HT-1080-NT fibrosarcoma cell line | HT-1080-NT fibrosarcoma viability, CellTiter-Glo ATP luminescence, 48 h | Potency, µM (top dose mostly 46.1 µM), for inactives: at the top dose activity, negative = less viability, hits mostly cytotoxic | 360,000 compounds, 1.6% hits;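 also: NT is the 2HG producing partner of a matched IDH1 knockdown line; potency is read from the fitted curve at half-maximal effect; 0% = DMSO-treated cells and -100% = media-only wells without cells; nearly all actives have a fitted effect of over 55% in size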
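HT-1080-NT fibrosarcoma cells (2HG-overproducing), 750 cells/well in RPMI with 5% FBS, dosed after 2 h and incubated 48 h at 37C. CellTiter-Glo luminescence normalized to DMSO and no-cell wells; concentration-response curves fitted and classed.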
IL1B secr inh: qHTS for Inhibitors of Inflammasome Signaling: IL-1-beta AlphaLISA Primary Screen. THP-1 LPS/ATP IL-1B secretion, AlphaLISA, 16 h; hits give low values. activity change, % at 57.5 µM. 360,000 compounds, 4.7% hits. AID 743279, 2014; in the data active = activity change below about -50%; inconclusive = mostly about -30% to -49%
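THP-1 cells pretreated 1 hr with compounds (up to 57.5 uM final), then stimulated with LPS (250 ng/mL final) plus ATP (1.25 mM final); secreted IL-1B measured by AlphaLISA after 16 hr, decreased signal indicating inhibition.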
* hit, by the source's call; ? = inconclusive; · = not tested or not shown; [ ] = another dose, or the depositor's remark. Most compounds without a hit are left out; they make up all but 19% or so of the library. Unless noted, calls follow the shape of the dose curve; as a rule, active = well fitted curve in the direction sought with a large enough effect; inconclusive = small, poorly fitted or top-dose-only effect, or another doubt; inactive = no such curve, though single readings can be large; an effect the other way counts as inactive or inconclusive. Unless noted, % is scaled to controls: 0 for no effect and ±100 for the full control effect.

SMILES	DT40 TDP1 no CPT	HT1080 IDH1KD tx	TDP1 cell CPT	HT1080-NT tox	IL1B secr inh
CCOC(=O)c1cc2c(=O)n3ccccc3nc2n(Cc2ccco2)c1=NC(=O)c1ccc(Br)cc1	-83%	·	18µM*	·	·
Cc1ccc(/C=C/C(=O)NCCc2cccc(Cl)c2)o1	18µM*	?	10µM*	?	-65*
COc1ccc(OC)c(N(CC(=O)NCC2CCCO2)S(=O)(=O)c2ccccc2)c1 (configuration not stated)	?	4%	-1%	13%	10
CCN(CC)S(=O)(=O)c1ccc(S(=O)(=O)Nc2c(C)nn(C)c2C)cc1	4.6µM*	?	6.5µM*	16µM*	-11
CN(c1ccccc1)C1CCCCC1NS(=O)(=O)c1ccc(Cl)cc1 (configuration not stated)	23µM*	?	?	-21%	73
COC(=O)[C@H](Cc1ccccc1)NC(=O)NCCc1ccc(OC)cc1	-7%	2%	6%	-3%	-10
Cc1cc(C)nc(SCC(=O)Nc2ccc(S(=O)(=O)NC(C)(C)C)cc2)n1	15µM*	?	16µM*	-12%	5
Cc1ccc(NC(=O)CC2Sc3ccccc3NC2=O)c(C)c1 (configuration not stated)	23µM*	·	?	·	·
Oc1c(CN2CCCCC2)ccc2cccnc12	1µM*	3.3µM*	1.6µM*	2.1µM*	-98*
Cc1ccc(C)c(NC(=O)c2cnc3sc(N4CCOCC4)nn3c2=O)c1	-13%	·	-7%	·	·
Cc1ccc(S(=O)(=O)NC(=O)Nc2cccc([N+](=O)[O-])c2)cc1	8%	2%	2%	1%	25
COc1cccc(NC(=O)c2ccc3c(c2)OCO3)c1	-7%	-8%	-27%	-12%	-12
O=C(O)CCCC(=O)N1CCN(c2cccc(Cl)c2)CC1	3%	8%	-3%	-3%	4
O=C(O)COc1ccccc1C(Nc1cccnc1)c1cc(Cl)c2cccnc2c1O (configuration not stated)	10%	-20%	6%	-5%	30
Cc1cccc(NC(=O)c2sc3nc(-c4cc5ccc(O)cc5oc4=O)[nH]c(=O)c3c2C)c1	21µM*	·	21µM*	·	·
CC1CCCN(S(=O)(=O)c2ccc(S(=O)(=O)N3CCCN(Cc4ccccc4)C3)cc2)C1 (configuration not stated)	?	16%	16µM*	-3%	-3
CCC1=NN2C(=N)/C(=C\c3ccc(OCCOc4ccccc4OC)cc3)C(=O)N=C2S1	1%	6%	7%	-8%	-3
O=C(COC(=O)CNC(=O)c1cccc(OC(F)F)c1)NNC(=O)c1ccccc1	7%	-4%	-9%	1%[9.24 µM]	0
N/C(=N\OC(=O)c1ccccc1)c1ccccn1	-20%	?	-7%	?	4
COc1nccnc1NS(=O)(=O)c1ccc(NCc2cc(Br)ccc2O)cc1	-24%	-23%	1%	-22%	6
CCN1CCN(Cc2c(O)ccc3c2O/C(=C\C=C\c2ccccc2)C3=O)CC1	12µM*	?	26µM*	?	-100*
CC(C)NC(=S)NNc1ncnc2sc3c(c12)CC(C)(C)OC3	?	1%	-5%	7%	33
O=C(NC(c1ccc2c(c1)OCO2)c1ccccn1)C1CCN(CCOc2ccccc2)CC1 (configuration not stated)	-25%	-1%	11%	-4%	-14
COc1cc(CN2CCc3ccccc3C2)ccc1O	0.46µM*	?	0.92µM*	?	-90*
CCN(C(=O)CSc1nc2cc(C(=O)OC)ccc2c(=O)n1Cc1ccco1)c1cccc(C)c1	?	-21%	21µM*	-14%	18
Cc1ccc(N2CCN(C(=O)CCc3nc4ccccc4[nH]3)CC2)c(C)c1	?	-16%	18µM*	-15%	-1
